From PubChem BioAssay come the findings set out here.

Assay [1] in a line: reduced mouse 2C T cell binding to pMHC/ICAM-1 vesicles – MLPCN validation set, flow cytometry, LFA-1/ICAM-1 modulator project, pilot screen (AID 2523;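 active means response below a set limit, under 55% cells CD8-positive and vesicle-bound, and CD8 cells' 90th-percentile brightness under 279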;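 on vesicle binding response: mean PE anti-B7-1 fluorescence of CD8+ cells relative to row control; 100% = QL9-loaded vesicles with DMSO vehicle in the same plate row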). The following applies: 2C mouse CD8+ T cells, at 7 µM, stronger effect = lower value; double positive events: measured here: CD8+/vesicle+ event percentage. For orientation: In flow cytometry, cells or beads pass a laser one at a time.
Assay [2] addresses Integrin beta-1 (Homo sapiens) + Integrin alpha-4 (Homo sapiens) (UniProt P13612+P05556). Description: alpha4beta1 integrin LIBS antibody binding reduction – U937 cells, HUTS-21 mAb, flow cytometry, validation set, VLA-4 allosteric modulator project, pilot screen (AID 2674;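 active means inhibition above 50%, about 3 SD of the validation set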;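 further: antibody binding induced by the VLA-4 ligand LDV present at three times its Kd; 0% = LDV ligand with antibody and no compound and 100% = antibody without LDV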). The following applies: HUTS-21 LIBS mAb binding, at 6.7 µM, stronger effect = higher value, binding induced by LDV ligand.

Assay [3] can be described thus: calorie-restriction mimetic ROS inhibitors, yeast – validation compound set, pilot screen (AID 2706;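 active means superoxide response below 65% of plate, a cut near 3 SD across the whole screen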;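 further: yeast exposed to compound for one week at 30 degrees C before staining; 100% = mean of all compound wells on the same plate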). Conditions: S. cerevisiae aging, superoxide DHE fluorescence; at 10 µM, stronger effect = lower value.
Assay [4] has as its target Beta-adrenergic receptor kinase 1 (Homo sapiens) (UniProt P25098). As to the kind of experiment: GRK2 binders displacing RNA aptamer, biochemical, validation, human GRK2, bead flow cytometry (AID 488806). Conditions: bead-bound GRK2, FAM-aptamer displacement, at 10 µM, stronger effect = higher value.
For assay [5], the target named is Beta-2 adrenergic receptor (Homo sapiens) (UniProt P07550). As to the kind of experiment: agonist-induced loss of surface beta2AR – cell-based, FAP fluorogen, flow cytometry, validation set, pilot screen (AID 504459;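 active means percent response above 42, roughly 3 SD of non-fluorescent test compounds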;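 further: agonist-driven loss of surface beta2AR via internalization measured by FAP dye flow cytometry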). The following applies: Am2.2-beta2AR cells, at 10 µM, stronger effect = higher value.
Assay [6] addresses AP-2 complex subunit beta (Homo sapiens) (UniProt P63010). As to the kind of experiment: beta-arrestin/AP2 interaction blockers – biochemical, validation set, GST-AP2 beads, flow cytometry, pilot screen (AID 504541;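 active means inhibition above 54%, about 3 SD of non-fluorescent compounds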;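 further: AP2 carries R879A mutation and is captured from E. coli lysate; bead-bound FITC arrestin peptide fluorescence measuring arrestin peptide binding to AP2; 0% = DMSO wells and 100% = excess unlabeled arrestin peptide control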). The following applies: FITC arrestin peptide, at 10 µM, stronger effect = higher value, AP2 beta2 appendage fragment, R879A mutant.
Assay [7] can be described thus: cytosolic pH regulators acting via V-ATPase – S. cerevisiae, pHLuorin, HTS validation (AID 504600; in the data active means response above about 15%;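 further: plate controls were DMSO for no effect and reference compound for full effect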). Conditions: V-ATPase proton transport, at 10 µM, stronger effect = higher value.
Assay [8] concerns anti-desmoglein-3 scFv antibody binding to human DSG3. As to the kind of experiment: blockers of pathogenic pemphigus antibody–desmoglein-3 binding – biochemical, validation compound set, bead-based, flow cytometry, pilot screen (AID 588368;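 active means binding below the plate cutoff, the plate median minus 3 SD, with a reading above zero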;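 further: signal is the median channel fluorescence of bead-bound GFP antibody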). Conditions: Protein G beads, DSG3-Fc, scFv-GFP binding, at 10 µM, stronger effect = lower value.
A short description of assay [9]: Nile Red efflux blockade in pump-expressing yeast – validation compound set, multiplex, phenotypic, pilot screen (AID 588506;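 active means efflux inhibition above 0.42, the validation set average plus 4 SD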;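 further: Nile Red retained in cells so higher fluorescence means more efflux inhibition; 0 = negative control wells and 1 = enniatin B 25 µM full block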). Conditions: S. cerevisiae pump-expressing triplex, Nile Red efflux flow cytometry; at 10 µM; stronger effect = higher value; the pumps come from Candida albicans.
Assay [10] has as its target ATP-binding cassette sub-family B member 6 (Homo sapiens) (UniProt Q9NP58). Description: blockers of ABCB6-driven porphyrin uptake – K562-ABCB6 cells, flow cytometry, validation set, pilot screen (AID 588550;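 active means inhibition above the screen-wide mean plus 3 SD, about 51%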;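 further: 0% = DMSO wells and 100% = benzethonium chloride 70 µM positive control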). Conditions: K562-ABCB6 porphyrin accumulation, 1 h, at 10 µM, stronger effect = higher value.
Assay [11] can be described thus: AML differentiation inducers, ER-HoxA9 marrow cells – cell-based, GFP/MAC1 double positive, flow cytometry, validation set, primary screen (AID 588685;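 active means differentiation response of at least 50%, scaled between solvent and reference control, from cells with both markers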;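 further: compound exposure lasts four days before antibody staining and flow analysis; 0% = DMSO wells and 100% = 5 µM fulvestrant positive control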). Conditions: stronger effect = higher value, normalized: vehicle 0, fulvestrant 100.

Calls of active or inactive are those of the source.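 How the source made its calls, unless noted: active means aptamer binding inhibition above 30%, about 3 SD of noise from non-fluorescent compounds; inactive means inhibition at or below 30%.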

Beta-2 adrenergic receptor (Homo sapiens), sequence (P07550 whole entry, looked up): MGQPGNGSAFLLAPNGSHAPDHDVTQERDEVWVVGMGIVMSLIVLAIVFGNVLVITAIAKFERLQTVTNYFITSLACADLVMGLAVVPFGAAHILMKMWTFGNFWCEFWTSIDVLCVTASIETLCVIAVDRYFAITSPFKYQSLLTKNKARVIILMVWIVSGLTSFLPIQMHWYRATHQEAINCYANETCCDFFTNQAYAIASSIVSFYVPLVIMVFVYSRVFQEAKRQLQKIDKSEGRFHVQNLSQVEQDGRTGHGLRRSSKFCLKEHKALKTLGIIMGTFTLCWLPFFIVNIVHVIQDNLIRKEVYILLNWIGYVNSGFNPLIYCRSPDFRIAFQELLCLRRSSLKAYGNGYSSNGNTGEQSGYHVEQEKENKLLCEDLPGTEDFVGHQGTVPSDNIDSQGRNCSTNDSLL
Beta-adrenergic receptor kinase 1 (Homo sapiens), sequence (P25098 whole entry, looked up): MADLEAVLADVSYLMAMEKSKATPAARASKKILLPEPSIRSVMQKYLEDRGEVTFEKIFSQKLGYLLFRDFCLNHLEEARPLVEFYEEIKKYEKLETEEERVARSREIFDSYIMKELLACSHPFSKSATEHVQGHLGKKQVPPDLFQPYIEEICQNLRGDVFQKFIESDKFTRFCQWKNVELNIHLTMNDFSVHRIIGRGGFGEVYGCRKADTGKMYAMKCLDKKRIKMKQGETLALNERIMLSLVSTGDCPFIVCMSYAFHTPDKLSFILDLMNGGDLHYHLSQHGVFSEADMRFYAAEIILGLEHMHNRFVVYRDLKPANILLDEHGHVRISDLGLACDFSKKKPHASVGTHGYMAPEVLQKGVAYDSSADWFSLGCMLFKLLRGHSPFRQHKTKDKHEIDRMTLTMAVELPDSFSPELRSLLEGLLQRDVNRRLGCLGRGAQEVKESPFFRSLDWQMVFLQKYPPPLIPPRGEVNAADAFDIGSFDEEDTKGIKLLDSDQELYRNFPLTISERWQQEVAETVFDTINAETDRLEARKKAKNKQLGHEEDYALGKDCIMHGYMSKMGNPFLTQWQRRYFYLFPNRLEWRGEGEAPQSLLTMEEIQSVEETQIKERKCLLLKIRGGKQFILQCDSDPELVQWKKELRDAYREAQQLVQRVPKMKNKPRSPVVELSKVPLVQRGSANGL
Integrin beta-1 (Homo sapiens) + Integrin alpha-4 (Homo sapiens), sequence (P05556 whole entry, looked up): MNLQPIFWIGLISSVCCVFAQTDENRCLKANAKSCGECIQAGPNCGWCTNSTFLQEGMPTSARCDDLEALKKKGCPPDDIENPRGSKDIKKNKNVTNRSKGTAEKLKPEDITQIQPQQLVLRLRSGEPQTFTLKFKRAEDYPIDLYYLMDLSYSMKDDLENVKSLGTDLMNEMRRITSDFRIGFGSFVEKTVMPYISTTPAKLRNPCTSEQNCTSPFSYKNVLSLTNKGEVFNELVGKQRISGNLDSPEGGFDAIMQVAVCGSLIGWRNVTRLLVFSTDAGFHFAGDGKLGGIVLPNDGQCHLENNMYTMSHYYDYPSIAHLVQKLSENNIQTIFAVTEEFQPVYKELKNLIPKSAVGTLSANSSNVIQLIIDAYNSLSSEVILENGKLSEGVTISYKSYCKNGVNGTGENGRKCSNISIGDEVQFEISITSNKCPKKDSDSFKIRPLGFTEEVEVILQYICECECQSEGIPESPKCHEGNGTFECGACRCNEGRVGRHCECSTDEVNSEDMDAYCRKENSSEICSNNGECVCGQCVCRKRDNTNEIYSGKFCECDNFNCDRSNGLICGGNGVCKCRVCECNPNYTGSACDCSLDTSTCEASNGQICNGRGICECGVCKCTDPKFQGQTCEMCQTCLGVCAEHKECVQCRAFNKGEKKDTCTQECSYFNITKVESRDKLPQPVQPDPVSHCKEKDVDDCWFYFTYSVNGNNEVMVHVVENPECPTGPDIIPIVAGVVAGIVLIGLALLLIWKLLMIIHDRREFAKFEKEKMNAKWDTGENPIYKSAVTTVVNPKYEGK
Integrin beta-1 (Homo sapiens) + Integrin alpha-4 (Homo sapiens), sequence (P13612 whole entry, looked up): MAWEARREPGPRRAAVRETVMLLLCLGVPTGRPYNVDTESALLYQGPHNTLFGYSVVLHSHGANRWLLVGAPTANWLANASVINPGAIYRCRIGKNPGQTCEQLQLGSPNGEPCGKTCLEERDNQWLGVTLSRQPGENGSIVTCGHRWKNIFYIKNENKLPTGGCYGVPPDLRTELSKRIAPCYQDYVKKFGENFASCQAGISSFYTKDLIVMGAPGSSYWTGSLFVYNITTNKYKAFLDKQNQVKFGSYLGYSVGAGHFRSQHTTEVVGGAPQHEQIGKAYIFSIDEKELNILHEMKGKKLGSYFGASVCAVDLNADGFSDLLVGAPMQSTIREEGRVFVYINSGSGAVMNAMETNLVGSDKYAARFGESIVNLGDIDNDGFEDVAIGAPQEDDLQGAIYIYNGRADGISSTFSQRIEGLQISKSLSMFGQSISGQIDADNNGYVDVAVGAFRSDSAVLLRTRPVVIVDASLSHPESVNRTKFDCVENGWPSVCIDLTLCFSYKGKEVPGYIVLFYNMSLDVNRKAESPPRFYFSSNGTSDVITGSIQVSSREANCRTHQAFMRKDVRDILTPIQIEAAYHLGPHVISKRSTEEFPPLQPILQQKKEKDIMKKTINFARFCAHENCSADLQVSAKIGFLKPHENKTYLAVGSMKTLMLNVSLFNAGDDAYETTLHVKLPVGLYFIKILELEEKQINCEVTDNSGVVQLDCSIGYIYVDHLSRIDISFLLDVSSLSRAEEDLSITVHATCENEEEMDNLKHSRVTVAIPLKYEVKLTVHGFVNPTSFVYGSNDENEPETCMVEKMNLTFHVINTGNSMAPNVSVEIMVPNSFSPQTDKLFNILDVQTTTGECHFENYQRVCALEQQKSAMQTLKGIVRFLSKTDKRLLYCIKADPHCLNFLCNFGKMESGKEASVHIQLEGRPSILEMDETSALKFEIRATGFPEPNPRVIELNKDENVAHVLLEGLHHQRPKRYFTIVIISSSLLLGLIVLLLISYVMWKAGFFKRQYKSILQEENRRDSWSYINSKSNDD
AP-2 complex subunit beta (Homo sapiens), sequence (P63010 whole entry, looked up, the tested form may be a part, one chain of several): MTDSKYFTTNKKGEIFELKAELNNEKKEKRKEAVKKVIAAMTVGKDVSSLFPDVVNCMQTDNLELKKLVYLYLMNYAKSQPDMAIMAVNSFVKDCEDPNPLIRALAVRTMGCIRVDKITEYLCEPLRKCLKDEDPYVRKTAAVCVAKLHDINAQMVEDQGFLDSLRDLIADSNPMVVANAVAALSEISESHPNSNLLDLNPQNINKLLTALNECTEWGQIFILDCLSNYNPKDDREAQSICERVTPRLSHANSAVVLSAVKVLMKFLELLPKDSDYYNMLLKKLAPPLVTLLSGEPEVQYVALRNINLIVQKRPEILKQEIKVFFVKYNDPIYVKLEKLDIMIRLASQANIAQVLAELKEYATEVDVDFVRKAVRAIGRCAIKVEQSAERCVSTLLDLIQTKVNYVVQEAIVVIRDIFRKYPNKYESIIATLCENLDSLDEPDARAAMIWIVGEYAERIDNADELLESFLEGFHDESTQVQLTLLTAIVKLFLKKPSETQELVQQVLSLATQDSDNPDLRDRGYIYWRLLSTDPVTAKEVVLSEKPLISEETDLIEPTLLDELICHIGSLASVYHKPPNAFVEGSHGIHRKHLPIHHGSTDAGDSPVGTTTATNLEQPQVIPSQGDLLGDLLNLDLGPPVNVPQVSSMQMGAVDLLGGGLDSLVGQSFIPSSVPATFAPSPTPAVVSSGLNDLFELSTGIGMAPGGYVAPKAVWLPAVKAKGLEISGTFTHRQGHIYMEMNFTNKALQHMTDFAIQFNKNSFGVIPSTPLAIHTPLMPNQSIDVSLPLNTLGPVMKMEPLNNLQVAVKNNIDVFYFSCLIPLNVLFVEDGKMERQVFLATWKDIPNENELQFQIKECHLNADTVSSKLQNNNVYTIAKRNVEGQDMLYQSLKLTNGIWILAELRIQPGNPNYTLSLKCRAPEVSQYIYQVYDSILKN
ATP-binding cassette sub-family B member 6 (Homo sapiens), sequence (Q9NP58 whole entry, looked up): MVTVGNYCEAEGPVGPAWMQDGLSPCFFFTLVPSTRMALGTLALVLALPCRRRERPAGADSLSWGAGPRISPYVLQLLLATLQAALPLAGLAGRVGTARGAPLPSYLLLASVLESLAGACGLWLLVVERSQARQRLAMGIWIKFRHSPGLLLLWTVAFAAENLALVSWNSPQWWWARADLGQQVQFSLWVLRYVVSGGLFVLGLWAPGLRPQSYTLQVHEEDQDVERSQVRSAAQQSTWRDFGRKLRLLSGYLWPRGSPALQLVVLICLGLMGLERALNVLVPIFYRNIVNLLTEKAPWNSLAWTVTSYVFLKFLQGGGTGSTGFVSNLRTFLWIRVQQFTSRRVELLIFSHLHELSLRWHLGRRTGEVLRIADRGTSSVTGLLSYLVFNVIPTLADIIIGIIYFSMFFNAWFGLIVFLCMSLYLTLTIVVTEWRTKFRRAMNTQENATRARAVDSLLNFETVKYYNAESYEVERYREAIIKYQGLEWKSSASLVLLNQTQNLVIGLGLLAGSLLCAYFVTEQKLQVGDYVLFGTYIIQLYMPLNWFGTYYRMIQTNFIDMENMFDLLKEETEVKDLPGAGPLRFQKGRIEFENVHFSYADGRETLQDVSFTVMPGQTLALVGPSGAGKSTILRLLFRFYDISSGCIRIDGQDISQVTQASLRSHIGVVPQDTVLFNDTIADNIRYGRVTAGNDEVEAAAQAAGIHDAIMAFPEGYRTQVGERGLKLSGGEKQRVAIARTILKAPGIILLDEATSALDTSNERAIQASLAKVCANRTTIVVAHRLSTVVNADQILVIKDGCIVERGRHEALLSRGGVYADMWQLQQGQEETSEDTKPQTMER

In [1], `CCOC(=O)c1cnc2ccc(C(=O)OC)cc2c1Nc1ccc2c(c1)OCCO2` returned a double positive events of 63.9%. In addition, the vesicle binding response in assay [1] is 266% (inactive). The values for the inhibition in assay [2], in [6] and in assay [10] were 0.59% (inactive), -8.06% (inactive) and -2% (inactive), respectively. The superoxide response (% of plate) in assay [3] was 99.1% (inactive). The aptamer binding inhibition in [4] was 6% (inactive). The results for the response in assay [5] and in assay [7] were -25.7% (inactive) and -27.9% (inactive), respectively. Moreover, the binding (% of control) in assay [8] is 97.4% (inactive). Moreover, the efflux inhibition (fraction of control) in assay [9] was 0.08 (inactive). Besides, in [11], the differentiation response was -0.06% (inactive).

Take `C[C@H](NC(=O)Nc1ccccc1F)C(=O)O`: in [1], the double positive events came out at 66%. In [1], the vesicle binding response is 272% (inactive). In addition, the figures for the inhibition in [2], in assay [6] and in [10] were -12.7% (inactive), -4.89% (inactive) and 7% (inactive), respectively. Also, the superoxide response (% of plate) in [3] was 106% (inactive). Besides, in assay [4], the aptamer binding inhibition was 6% (inactive). Also, the response in [5] was -5.56% (inactive); in assay [7], -9.72% (inactive). The binding (% of control) in assay [8] is 101% (inactive). Moreover, the efflux inhibition (fraction of control) in assay [9] is -0.24 (inactive). The differentiation response in [11] was -10.4% (inactive).

In [1], `C=C(C)c1nc2cc(OC)c(OC)cc2c(=O)o1` yielded a double positive events of 66.2%. Further, the vesicle binding response in assay [1] is 181% (inactive). The inhibition (usually the relative decrease from the control value, in per cent) in assay [2] is -9.06% (inactive); in [6], 0.91% (inactive); in assay [10], 11% (inactive). For the same compound, the superoxide response (% of plate) in [3] is 96.8% (inactive). In addition, in [4], the aptamer binding inhibition is 0% (inactive). Besides, the figures for the response in assay [5] and in assay [7] were -1.85% (inactive) and 2.81% (inactive), respectively. Also, the binding (% of control) in [8] is 105% (inactive). In addition, the efflux inhibition (fraction of control) in assay [9] is -0.46 (inactive). In addition, in assay [11], the differentiation response is 9.01% (inactive).

The compound `NS(=O)(=O)c1cc2c(cc1C(F)(F)F)NCNS2(=O)=O` displayed a double positive events in [1] of 80.6%. The vesicle binding response in [1] was 205% (inactive). For the same compound, the inhibition in assay [2] was 10.8% (inactive); in [6], 1.9% (inactive); in assay [10] it was 11% (inactive). The superoxide response (% of plate) in assay [3] is 92.9% (inactive). In addition, the aptamer binding inhibition in [4] was 5% (inactive). Further, the response in assay [5] is -9.47% (inactive); in assay [7], 1.35% (inactive). The binding (% of control) in assay [8] was 101% (inactive). Further, in [9], the efflux inhibition (fraction of control) is -0.04 (inactive). For the same compound, the differentiation response in assay [11] was -3.02% (inactive).

With `Cc1csc(CCc2nc(C)cs2)n1`, the double positive events in assay [1] came to 55.3%. The vesicle binding response in assay [1] is 130% (inactive). Besides, the values for the inhibition in [2], in assay [6] and in assay [10] were 2.93% (inactive), -2.65% (inactive) and 17% (inactive), respectively. Further, in assay [3], the superoxide response (% of plate) was 108% (inactive). For the same compound, the aptamer binding inhibition in [4] is 1% (inactive). The response in assay [5] is -2.9% (inactive); in [7] it was 0.13% (inactive). Moreover, the binding (% of control) in assay [8] is 102% (inactive). Besides, in assay [9], the efflux inhibition (fraction of control) is 0.01 (inactive). In [11], the differentiation response was -4.57% (inactive).

In the case of `O=c1cc(-c2ccc3c(c2)OCCO3)oc2ccc(Cl)cc12`, the double positive events in assay [1] was 59%. For the same compound, the vesicle binding response in [1] was 102% (inactive). The results for the inhibition in assay [2], in assay [6] and in assay [10] were 2.93% (inactive), -6.8% (inactive) and 27% (inactive), respectively. Also, the superoxide response (% of plate) in assay [3] was 98.9% (inactive). Further, the aptamer binding inhibition in [4] was -1% (inactive). Besides, the response was -2.34% (inactive) in assay [5] and 51.3% (active) in assay [7]. Also, in [8], the binding (% of control) is 74.9% (active). Further, the efflux inhibition (fraction of control) in assay [9] was 0.08 (inactive). Besides, the differentiation response in assay [11] was -6.03% (inactive).
